Potency data for 4 molecules are collected here from PubChem BioAssay (NCATS).

Each structure is given as a SMILES string. Results filed as inconclusive are left out. Activity calls are given as the source filed them. The call rests on the fitted dose curve; in most records, active means well fitted curve in the direction sought with a large enough effect; inconclusive means small, poorly fitted or top-dose-only effect, or another doubt; inactive means no such curve, though single readings can be large; an effect the other way counts as inactive or inconclusive.

Test [1] concerns the target Rap guanine nucleotide exchange factor 3 (Homo sapiens) (UniProt O95398). Put plainly: Confirmatory qHTS for antagonist of cAMP-regulated guanine nucleotide exchange factor 3 (EPAC1) (AID 1645880). Further: nearly all actives have a fitted effect of over 55% in size. Further: potency means the concentration at half of the fitted maximal effect. To be noted: EPAC1 Rap1B-BODIPY-GDP exchange, fluorescence; activity, negative = inhibition: at 115 µM (top of the series). In a few lines:
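Nucleotide exchange uses 100 nM EPAC1, 250 nM RAP1B-BODIPY-GDP and 50 uM GDP, with compounds in a concentration-titration series. After 5 min at room temperature, fluorescence (480 nm ex/540 nm em) is read every 5 min for 30 min. Data are normalized to control ATA and DMSO.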
Background: qHTS replaces the single test concentration by a dilution series.

Test [2] has the same target. Put plainly: Confirmatory qHTS for agonist of cAMP-regulated guanine nucleotide exchange factor 3 (EPAC1) (AID 1645881).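 Further: EPAC1 catalysed release of BODIPY-GDP from Rap1B seen as fluorescence loss; nearly all actives have a fitted effect of over 75% in size.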
Test [3] addresses Rap guanine nucleotide exchange factor 4 (Homo sapiens) (UniProt Q8WZA2). Put plainly: Confirmatory qHTS for agonist of cAMP-regulated guanine nucleotide exchange factor 4 (EPAC2) (AID 1645884).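 Further: nucleotide exchange releases bodipy-GDP from Rap1 and this lowers its fluorescence; nearly all actives have a fitted effect of over 65% in size.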
Test [4] deals with Rap guanine nucleotide exchange factor 3 (Homo sapiens) (UniProt O95398). Put plainly: Counterscreen qHTS for antagonist of cAMP-regulated guanine nucleotide exchange factor 3 (EPAC1) (AID 1645888).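 Further: fluorescence loss as bound BODIPY-GDP is released from Rap1B.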 In a few lines: (§1)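 Rap1B-BODIPY-GDP 250 nM + GDP 50 uM; cpds 7-pt, final 9.74 nM–152 uM (activator mode) or from 7.32 nM upwards (inhibitor mode); RT; FI 480/540 nm at 5 and 30 min, then ± cAMP, reread.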

Test [5] has the same target. In words: Counterscreen qHTS for agonist of cAMP-regulated guanine nucleotide exchange factor 3 (EPAC1) (AID 1645889). Further: nearly all actives have a fitted effect of over 40% in size. In a few lines:
as §1

Sequence of Rap guanine nucleotide exchange factor 3 (Homo sapiens) (O95398 whole entry, looked up): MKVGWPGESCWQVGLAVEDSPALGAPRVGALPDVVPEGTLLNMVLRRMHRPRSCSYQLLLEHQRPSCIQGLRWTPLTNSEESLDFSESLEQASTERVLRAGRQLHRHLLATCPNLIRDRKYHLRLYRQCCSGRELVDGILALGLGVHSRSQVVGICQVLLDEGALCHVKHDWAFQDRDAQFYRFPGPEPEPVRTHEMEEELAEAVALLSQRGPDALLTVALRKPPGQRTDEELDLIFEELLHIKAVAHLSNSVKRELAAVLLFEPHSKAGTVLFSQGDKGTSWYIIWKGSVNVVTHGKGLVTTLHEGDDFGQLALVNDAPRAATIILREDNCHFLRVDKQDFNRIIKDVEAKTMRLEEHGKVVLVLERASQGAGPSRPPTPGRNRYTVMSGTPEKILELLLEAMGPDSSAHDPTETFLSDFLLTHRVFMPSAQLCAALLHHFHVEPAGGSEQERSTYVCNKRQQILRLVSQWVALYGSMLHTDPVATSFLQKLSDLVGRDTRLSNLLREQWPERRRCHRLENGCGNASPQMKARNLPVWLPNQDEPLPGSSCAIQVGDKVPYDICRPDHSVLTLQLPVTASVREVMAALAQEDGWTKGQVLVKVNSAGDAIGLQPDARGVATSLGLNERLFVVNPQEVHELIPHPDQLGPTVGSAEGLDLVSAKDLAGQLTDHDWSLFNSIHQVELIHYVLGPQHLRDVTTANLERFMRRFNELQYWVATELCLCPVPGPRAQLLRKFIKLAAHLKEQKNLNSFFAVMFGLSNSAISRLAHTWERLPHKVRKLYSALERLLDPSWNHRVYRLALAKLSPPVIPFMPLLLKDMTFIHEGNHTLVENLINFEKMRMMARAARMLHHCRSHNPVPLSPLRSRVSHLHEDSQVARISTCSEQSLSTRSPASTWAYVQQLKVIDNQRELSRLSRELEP
Sequence of Rap guanine nucleotide exchange factor 4 (Homo sapiens) (Q8WZA2 whole entry, looked up): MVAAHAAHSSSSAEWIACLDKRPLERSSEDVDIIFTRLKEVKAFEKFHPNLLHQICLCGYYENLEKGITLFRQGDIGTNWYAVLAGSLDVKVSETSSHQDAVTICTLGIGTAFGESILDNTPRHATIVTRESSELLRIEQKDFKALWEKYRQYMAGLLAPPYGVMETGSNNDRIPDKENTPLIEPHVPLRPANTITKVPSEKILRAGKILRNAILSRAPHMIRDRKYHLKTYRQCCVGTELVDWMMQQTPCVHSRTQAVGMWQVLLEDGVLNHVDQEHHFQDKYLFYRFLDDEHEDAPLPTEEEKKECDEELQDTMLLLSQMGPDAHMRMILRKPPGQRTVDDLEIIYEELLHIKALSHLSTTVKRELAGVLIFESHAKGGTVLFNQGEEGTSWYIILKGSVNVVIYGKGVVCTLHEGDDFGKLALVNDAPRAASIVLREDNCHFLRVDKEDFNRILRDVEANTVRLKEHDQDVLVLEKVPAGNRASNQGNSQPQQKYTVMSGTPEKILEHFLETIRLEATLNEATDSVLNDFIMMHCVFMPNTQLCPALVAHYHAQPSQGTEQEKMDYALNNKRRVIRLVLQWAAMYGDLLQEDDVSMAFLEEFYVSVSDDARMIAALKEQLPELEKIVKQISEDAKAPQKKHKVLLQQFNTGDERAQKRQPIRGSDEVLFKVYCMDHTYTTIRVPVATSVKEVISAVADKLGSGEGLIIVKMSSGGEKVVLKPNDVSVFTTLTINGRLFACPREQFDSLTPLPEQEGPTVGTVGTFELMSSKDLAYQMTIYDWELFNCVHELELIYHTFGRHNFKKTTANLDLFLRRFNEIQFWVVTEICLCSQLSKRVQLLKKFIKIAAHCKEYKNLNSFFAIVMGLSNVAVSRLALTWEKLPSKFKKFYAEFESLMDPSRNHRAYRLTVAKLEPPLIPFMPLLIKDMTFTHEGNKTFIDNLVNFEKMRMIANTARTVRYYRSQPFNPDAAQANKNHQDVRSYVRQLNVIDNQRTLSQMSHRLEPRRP

As for `CC(=O)OC1CSC2c3ccccc3C(=O)N2Cc2sccc21` (stereo not given), the Potency entry in test [1], in test [2], in test [3], in test [4] and in test [5] was “inactive” each time.
Consider `CCCCN(CCCC)Cc1cc(=O)oc2cc(C)c(Cl)cc12`, for which the Potency result in test [1], in test [2], in test [3], in test [4] and in test [5] was “inactive” throughout.
With `Cc1ccc(C(=O)NCCCNC(=O)c2ccc(Cl)cc2)cn1`, the Potency result in test [1], in test [2], in test [3], in test [4] and in test [5] was “inactive” in each case.
`CC(C)(C)c1ccc(OCC(=O)Nc2ccc(C(=O)Nc3ccccc3C(=O)O)cc2)cc1`: the Potency in test [1] is 75.7 µM (active). The Potency entry in test [2], in test [3], in test [4] and in test [5] was “inactive” each time.
